Data: PubChem BioAssay (NCATS)
Several values for one entry are separate records, joined by “and”; a condition that tells them apart may be missing. Equal entries are not always repeated. Records with an inconclusive call do not appear. Unmarked numbers belong to inactive results. Activity calls are given as the source filed them. Calls come from the whole dose curve; as a rule, active = well fitted curve in the direction sought with a large enough effect; inconclusive = small, poorly fitted or top-dose-only effect, or another doubt; inactive = no such curve, though single readings can be large; an effect the other way counts as inactive or inconclusive.

Key:
[1] = test system: HeLa; assay: Primary qHTS to identify gynecologic anti-cancer compounds using libraries of approved drugs and bioactive compounds (AID 1345084); settings: Gynecologic cancer cell panel viability, ATPlite luminescence, 48 h; series mostly up to 57.5 µM; note: nearly all actives have a fitted effect of over 55% in size
Procedure, shortened: (§1)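 Cells, 1,000 per well, plated 16 h, then exposed 48 h at 37 C to compounds. Viability by ATPlite luminescence after 15 min at room temperature.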

[2] = test system: OV90; assay: as above; settings: Gynecologic cancer cell panel viability, ATPlite luminescence, 48 h; series mostly up to 57.5 µM
Procedure, shortened: as §1

[3] = test system: Tov-21-G; assay: as above; settings: Gynecologic cancer cell panel viability, ATPlite luminescence, 48 h; series mostly up to 57.5 µM
Procedure, shortened: as §1

[4] = test system: Tov112D; assay: as above; settings: Gynecologic cancer cell panel viability, ATPlite luminescence, 48 h; series mostly up to 57.5 µM
Procedure, shortened: as §1

[5] = Drug repurposing screens with cells derived from glioblastoma tumor samples (AID 1345199); settings: GBM patient neurospheres viability, ATP luminescence, 48 h; note: nearly all actives have a fitted effect of over 40% in size
Procedure, shortened: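 Primary testing used CD133+ neurospheres from four GBM patients, seven concentrations, 48 h exposure and ATP-based viability; confirmation added three slower-growing patient lines.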

[6] = at 45.9 µM (top of the series), tumour line B
[7] = at 45.9 µM (top of the series), tumour line D
[8] = at 46 µM (top of the series), tumour line A
[9] = at 46.1 µM (top of the series), tumour line C
% is set by controls: 0 for no effect and ±100 for the full control effect; potency is the fitted concentration of half-maximal effect.

C=C1C(=O)O[C@H]2/C=C(/C)[C@@H](OC(C)=O)C/C=C(\C)C[C@@H](OC(=O)/C(=C/C)COC(=O)/C(=C/C)CO)[C@@H]12
Potency [1]: inactive | Potency [2]: inactive | Potency [3]: 8.91 µM (active)

O=C(Nc1ccc(N2C(=O)[C@@H]3[C@H](C2=O)[C@@H]2C=C[C@H]3C2)c(Cl)c1)c1ccccn1
Potency [1]: inactive | Potency [4]: inactive

O=C(CCCN1CCC(n2c(=S)[nH]c3ccccc32)CC1)c1ccc(F)cc1
activity, negative = cell killing [5, 6]: -28.9% | Potency ([5]; tumour line A): 8.91 µM (active) | Potency ([5]; tumour line D): 11.2 µM (active)

CCCCCCCCCCCCCCCC(=O)O[C@@H]1CC(C)=C(/C=C/C(C)=C/C=C/C(C)=C/C=C/C=C(C)/C=C/C=C(C)/C=C/C2=C(C)C[C@@H](OC(=O)CCCCCCCCCCCCCCC)CC2(C)C)C(C)(C)C1
activity, negative = cell killing [5, 6]: -12.7% | Potency ([5]; tumour line A): 11.2 µM (active)

O=S(O)CNc1ccc(S(=O)(=O)c2ccc(NCS(=O)O)cc2)cc1
activity, negative = cell killing [5, 6]: -3.7% | activity, negative = cell killing [5, 7]: 0.377% | activity, negative = cell killing [5, 8]: -17.9% | activity, negative = cell killing [5, 9]: -2.81%

CC(=O)O[C@H]1C[C@@H]2CC[C@@H]3[C@H](CC[C@@]4(C)[C@H]3C[C@H](N3CC[N+](C)(C)CC3)[C@@H]4OC(C)=O)[C@@]2(C)C[C@@H]1N1CC[N+](C)(C)CC1
activity, negative = cell killing [5, 6]: -3.42% | activity, negative = cell killing [5, 7]: 1.51% | activity, negative = cell killing [5, 9]: 2.56%

CO[C@H]1[C@@H](O)[C@H](N)[C@@H](O[C@H]2O[C@H]([C@H](C)N)CC[C@H]2N)[C@H](O)[C@@H]1N(C)C(=O)CN
activity, negative = cell killing [5, 6]: -11.8% | activity, negative = cell killing [5, 7]: -4.2% | activity, negative = cell killing [5, 9]: -7.2%

CO/N=C(\C(=O)N[C@@H]1C(=O)N2C(C(=O)OCOC(=O)C(C)(C)C)=C(/C=C\c3scnc3C)CS[C@H]12)c1csc(N)n1
activity, negative = cell killing [5, 6]: -2.3% | activity, negative = cell killing [5, 7]: -0.209% | activity, negative = cell killing [5, 8]: -23.3% | activity, negative = cell killing [5, 9]: -3.78%

CCCC(=O)O[C@]1(C(=O)COC(=O)CC)[C@@H](C)C[C@H]2[C@@H]3CCC4=CC(=O)C=C[C@]4(C)[C@@]3(F)[C@@H](O)C[C@@]21C
activity, negative = cell killing [5, 6]: -13% | activity, negative = cell killing [5, 7]: -14.2% | activity, negative = cell killing [5, 9]: 9.54% | Potency ([5]; tumour line A): 12.6 µM (active)

CC[C@H]1OC(=O)[C@H](C)[C@@H](O[C@H]2C[C@@](C)(OC)[C@@H](O)[C@H](C)O2)[C@H](C)[C@@H](O[C@@H]2O[C@H](C)C[C@H](N(C)C)[C@H]2O)[C@](C)(O)C[C@@H](C)[C@@H]2N[C@@H](COCCOC)O[C@@H]([C@H]2C)[C@]1(C)O
activity, negative = cell killing [5, 6]: -7.98% | activity, negative = cell killing [5, 9]: -7.79% | Potency ([5]; tumour line A): 11.2 µM (active)

CC(=O)[C@@]1(O)CC[C@H]2[C@@H]3C=C(Cl)C4=CC(=O)CC[C@]4(C)[C@H]3CC[C@@]21C
activity, negative = cell killing [5, 6]: -7.69% | activity, negative = cell killing [5, 7]: -22.6% | activity, negative = cell killing [5, 9]: -23.8% | Potency ([5]; tumour line A): 12.6 µM (active)

C1CNCCN1
activity, negative = cell killing [5, 6]: -11% | activity, negative = cell killing [5, 7]: -24.6% | activity, negative = cell killing [5, 8]: -15.8% | activity, negative = cell killing [5, 9]: -0.46%

O=C(Cn1c(=O)sc2ccc(Cl)cc21)N1CCN(CCO)CC1
activity, negative = cell killing [5, 6]: -0.42% | activity, negative = cell killing [5, 7]: -6.64% | activity, negative = cell killing [5, 9]: 15.7%

CCCCCCCC(=O)CC[C@@H]1[C@@H](C/C=C\CCCC(=O)OC(C)C)[C@@H](O)C[C@H]1O
activity, negative = cell killing [5, 9]: -21.1% | Potency ([5]; tumour line A): 11.2 µM (active) | Potency ([5]; tumour line D): 15.8 µM (active)

Cc1cc(-n2c(=O)[nH]c(=O)n(C)c2=O)ccc1Oc1ccc(S(=O)(=O)C(F)(F)F)cc1
activity, negative = cell killing [5, 6]: -20.8% | Potency ([5]; tumour line C): 20.6 µM (active)

CCC(=O)Oc1ccc2c(c1)CC[C@@H]1[C@@H]2CC[C@]2(C)[C@@H](OC(=O)CC)CC[C@@H]12
activity, negative = cell killing [5, 6]: -0.785% | activity, negative = cell killing [5, 7]: -16.9% | activity, negative = cell killing [5, 9]: -12.6% | Potency ([5]; tumour line A): 12.6 µM (active)

CC(=O)O[C@H]1CC[C@@]2(C)C(=CC[C@@H]3[C@@H]2CC[C@]2(C)C(c4cccnc4)=CC[C@@H]32)C1
activity, negative = cell killing [5, 6]: -19.3% | activity, negative = cell killing [5, 9]: -13.1% | Potency ([5]; tumour line A): 11.2 µM (active)

Nc1c(CC(=O)O)cccc1C(=O)c1ccccc1
activity, negative = cell killing [5, 6]: -6.42% and -16.2% | activity, negative = cell killing [5, 7]: 1.99% and -19.1% | activity, negative = cell killing [5, 8]: -11.4% | activity, negative = cell killing [5, 9]: -6.15% and -12.2%

N[C@@H](C(=O)N[C@H]1C(=O)N2C(C(=O)O)=C(Cl)CC[C@H]12)c1ccccc1
activity, negative = cell killing [5, 6]: 3.07% | activity, negative = cell killing [5, 7]: -6.14% | activity, negative = cell killing [5, 9]: -12.4%

CCC(c1ccccc1)c1noc(CCN(CC)CC)n1 (stereo not given)
activity, negative = cell killing [5, 6]: -14.3% | activity, negative = cell killing [5, 7]: -10.2% | activity, negative = cell killing [5, 9]: -2.54%

CC1(C)S[C@@H]2[C@H](NC(=O)C(C(=O)Oc3ccc4c(c3)CCC4)c3ccccc3)C(=O)N2[C@H]1C(=O)O (stereo not given in full)
activity, negative = cell killing [5, 6]: -10.7% | activity, negative = cell killing [5, 7]: -5.29% | activity, negative = cell killing [5, 8]: -6.42% | activity, negative = cell killing [5, 9]: 7.9%

CS(=O)(=O)OCCCNCCCOS(C)(=O)=O
activity, negative = cell killing [5, 6]: 5.52% | activity, negative = cell killing [5, 7]: -25.4% | activity, negative = cell killing [5, 9]: 2.38% | Potency ([5]; tumour line A): 39.8 µM (active)

CCCC(=O)N1CCCN(c2nc(N)c3cc(OC)c(OC)cc3n2)CC1
activity, negative = cell killing [5, 6]: -1.44% | activity, negative = cell killing [5, 7]: -2.77% | activity, negative = cell killing [5, 9]: 14.2% | Potency ([5]; tumour line A): 17.8 µM (active)

CCN(CC)CCOC(=O)c1ccc(N)cc1Cl
activity, negative = cell killing [5, 6]: -9.89% | activity, negative = cell killing [5, 7]: -17.2% | activity, negative = cell killing [5, 8]: -27.9% | activity, negative = cell killing [5, 9]: -6%
